Assay [1] deals with human Peripheral-type Benzodiazepine Receptor (PBR), TSPO (gene 706) (UniProt P30536). The assay can be described thus: NVS_MP_hPBR: NovaScreen (NVS) Membrane Protein Assay for human Peripheral-type Benzodiazepine Receptor (PBR) (AID 2283331).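 Note: hits reduce radioligand binding relative to DMSO baseline.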 The method, boiled down:
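Radioligand displacement on human colonic cell membranes, 1 h incubation; bound radioactivity by filtration and scintillation counting. Primary screen in duplicate at 25 uM single concentration, actives followed up in concentration series; loss of binding versus DMSO.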

In assay [2] the target is Voltage-gated inwardly rectifying potassium channel KCNH2 (Homo sapiens) (UniProt Q12809). The assay can be described thus: NVS_IC_hKhERGCh: NovaScreen (NVS) Ion Channel Assay for human Potassium Channel ERG (KhERGCh) (AID 2283333). The method, boiled down: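 Cell-free radioligand competition binding on hERG protein extracted from CHO cells, read by filter-based scintillation counting 0.75 h after dosing. Primary screen at 25 uM in duplicate, actives followed in concentration series. Signal loss fitted versus DMSO.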

Assay [3] has as its target rat Peripheral-type Benzodiazepine Receptor (PBR), Tspo (gene 24230) (UniProt P16257). As to the kind of experiment: NVS_MP_rPBR: NovaScreen (NVS) Membrane Protein Assay for rat Peripheral-type Benzodiazepine Receptor (PBR) (AID 2283335). The method, boiled down:
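Rat kidney membranes; radioligand binding with displacement, filter-based scintillation counting, 1 h incubation. Primary screen in duplicate at 25 uM, actives followed in concentration series; loss of binding vs DMSO.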

Assay [4] can be described thus: NVS_IC_rCaBTZCHL: NovaScreen (NVS) Ion Channel Assay for Calcium Channel, Type L, Benzothiazepine Site (CaBTZCHL) (AID 2283337). The method, boiled down: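 Radioligand displacement at the benzothiazepine site using rat cortical membranes; bound label measured by filtration and scintillation counting 1.5 h after dosing. Single-point 25 uM in duplicate, then concentration series; DMSO baseline.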

Assay [5] concerns the target rat Glutamate, MK-801 Agonist Site (GluNMDA_MK801), Grin1 (gene 24408) (UniProt P35439). The assay can be described thus: NVS_LGIC_rGluNMDA_MK801_Agonist: NovaScreen (NVS) Ligand-Gated Ion Channel Assay for rat Glutamate, MK-801 Agonist Site (GluNMDA_MK801) (AID 2283340). The method in brief:
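Radioligand binding at MK-801 site in rat forebrain membranes, 1.5 h incubation, filter-based scintillation counting. Initially 25 uM in duplicate; actives then run in concentration-response up to 50 uM, fitted for gain of signal versus DMSO.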

Assay [6] addresses human Androgen Receptor (AR), AR (gene 367) (UniProt P10275). The assay can be described thus: NVS_NR_hAR: NovaScreen (NVS) Nuclear Receptor Binding Assay for human Androgen Receptor (AR) (AID 2283332). The method, boiled down: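 LnCAP cell-free extract; radioligand displacement read by scintillation counting after 20 h. Primary screen single concentration 25 uM in duplicate, actives then run as concentration series; loss-of-signal fitted relative to DMSO baseline.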

The target of assay [7] is rat Oxytocin Receptor (OXT), Oxtr (gene 25342) (UniProt P70536). As to the kind of experiment: NVS_GPCR_rOXT: NovaScreen (NVS) G Protein-Coupled Receptor Assay for rat Oxytocin Receptor (OXT) (AID 2283330). The method, boiled down: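 Radioligand displacement on rat uterine membranes, 1 h incubation, filter-based scintillation counting. Chemicals were screened in duplicate at 25 uM, and those passing threshold were retested in concentration-response up to 50 uM. Loss of binding was fitted versus DMSO.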

Assay [8] addresses bovine Gamma-Aminobutyric Acid Type A Receptor Agonist (GABAR Agonist), GABRA1 (gene 780973) (UniProt P08219). The assay can be described thus: NVS_LGIC_bGABAR_Agonist: NovaScreen (NVS) Ligand-Gated Ion Channel Assay for bovine Gamma-Aminobutyric Acid Type A Receptor Agonist (GABAR Agonist) (AID 2283338). The method, boiled down: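 Radioligand binding to bovine cerebellar membranes in agonist format, read by filter-based scintillation counting after 1 h. Primary screen in duplicate at 25 uM, with actives followed in concentration series. Gain of signal versus DMSO.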

Assay [9] has as its target rat Glycine Receptor, Strychnine-sensitive (GlyRStrySens), Glra1 (gene 25674) (UniProt P07727). As to the kind of experiment: NVS_LGIC_rGlyRStrySens: NovaScreen (NVS) Ligand-Gated Ion Channel Assay for rat Glycine Receptor, Strychnine-sensitive (GlyRStrySens) (AID 2283341). The method in brief:
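Radioligand displacement on rat spinal cord membranes, 1 hr, filter scintillation read-out. Single-concentration duplicate screen at 25 uM; chemicals meeting threshold (e.g., 30% inhibition) rerun in concentration-response up to 50 uM. Loss of binding fitted versus DMSO.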

Values joined by “and” are separate entries in the source; they are usually repeats but may differ in a detail not shown here. Equal entries are not always repeated. Results filed as inconclusive are left out. Active and inactive are the calls of the source. Rule for the calls: active = hit-call score of the fitted dose curve at least 0.9, where 1 is the maximum; inconclusive = response in the unintended direction; inactive = score below 0.9.

human Peripheral-type Benzodiazepine Receptor (PBR), TSPO (gene 706), sequence (P30536 whole entry, looked up): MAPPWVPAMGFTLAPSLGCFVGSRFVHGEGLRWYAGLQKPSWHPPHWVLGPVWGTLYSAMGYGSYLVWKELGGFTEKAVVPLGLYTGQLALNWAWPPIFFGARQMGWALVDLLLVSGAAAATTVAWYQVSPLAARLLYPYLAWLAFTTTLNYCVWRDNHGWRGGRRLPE
rat Peripheral-type Benzodiazepine Receptor (PBR), Tspo (gene 24230), sequence (P16257 whole entry, looked up): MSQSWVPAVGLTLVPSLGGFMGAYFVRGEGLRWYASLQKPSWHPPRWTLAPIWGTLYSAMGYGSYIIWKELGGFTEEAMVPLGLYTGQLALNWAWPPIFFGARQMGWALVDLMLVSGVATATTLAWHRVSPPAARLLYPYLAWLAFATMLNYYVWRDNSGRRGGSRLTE
Voltage-gated inwardly rectifying potassium channel KCNH2 (Homo sapiens), sequence (Q12809 whole entry, looked up): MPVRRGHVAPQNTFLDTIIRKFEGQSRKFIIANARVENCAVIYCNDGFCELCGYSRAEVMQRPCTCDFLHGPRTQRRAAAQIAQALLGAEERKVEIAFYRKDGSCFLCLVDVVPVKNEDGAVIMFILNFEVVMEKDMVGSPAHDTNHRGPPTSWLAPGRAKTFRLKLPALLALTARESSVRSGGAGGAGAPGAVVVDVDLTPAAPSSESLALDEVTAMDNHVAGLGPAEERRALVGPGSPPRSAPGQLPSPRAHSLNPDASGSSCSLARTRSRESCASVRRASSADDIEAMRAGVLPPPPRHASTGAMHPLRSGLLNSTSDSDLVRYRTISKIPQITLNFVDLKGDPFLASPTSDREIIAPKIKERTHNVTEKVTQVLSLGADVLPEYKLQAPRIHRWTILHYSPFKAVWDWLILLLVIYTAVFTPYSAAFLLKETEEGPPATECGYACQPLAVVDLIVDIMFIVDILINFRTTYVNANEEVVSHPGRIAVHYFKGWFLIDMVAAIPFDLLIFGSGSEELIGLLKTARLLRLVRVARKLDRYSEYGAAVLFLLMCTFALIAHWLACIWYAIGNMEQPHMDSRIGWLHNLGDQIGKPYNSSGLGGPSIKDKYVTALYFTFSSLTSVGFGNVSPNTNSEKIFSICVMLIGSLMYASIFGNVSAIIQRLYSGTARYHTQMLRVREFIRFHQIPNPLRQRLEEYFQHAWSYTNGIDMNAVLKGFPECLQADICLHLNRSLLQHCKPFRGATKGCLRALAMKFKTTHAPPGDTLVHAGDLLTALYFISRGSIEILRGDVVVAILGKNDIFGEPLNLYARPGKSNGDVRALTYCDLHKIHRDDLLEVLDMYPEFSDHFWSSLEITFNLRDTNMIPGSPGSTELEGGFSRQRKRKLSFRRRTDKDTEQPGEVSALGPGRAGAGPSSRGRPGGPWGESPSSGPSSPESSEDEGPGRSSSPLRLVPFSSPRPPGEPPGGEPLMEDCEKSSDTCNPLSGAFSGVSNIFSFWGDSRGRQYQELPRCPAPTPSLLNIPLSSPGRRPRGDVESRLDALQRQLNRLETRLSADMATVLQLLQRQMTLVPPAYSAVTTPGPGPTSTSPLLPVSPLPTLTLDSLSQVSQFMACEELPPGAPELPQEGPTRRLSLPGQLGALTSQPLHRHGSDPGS
human Androgen Receptor (AR), AR (gene 367), sequence (P10275 whole entry, looked up): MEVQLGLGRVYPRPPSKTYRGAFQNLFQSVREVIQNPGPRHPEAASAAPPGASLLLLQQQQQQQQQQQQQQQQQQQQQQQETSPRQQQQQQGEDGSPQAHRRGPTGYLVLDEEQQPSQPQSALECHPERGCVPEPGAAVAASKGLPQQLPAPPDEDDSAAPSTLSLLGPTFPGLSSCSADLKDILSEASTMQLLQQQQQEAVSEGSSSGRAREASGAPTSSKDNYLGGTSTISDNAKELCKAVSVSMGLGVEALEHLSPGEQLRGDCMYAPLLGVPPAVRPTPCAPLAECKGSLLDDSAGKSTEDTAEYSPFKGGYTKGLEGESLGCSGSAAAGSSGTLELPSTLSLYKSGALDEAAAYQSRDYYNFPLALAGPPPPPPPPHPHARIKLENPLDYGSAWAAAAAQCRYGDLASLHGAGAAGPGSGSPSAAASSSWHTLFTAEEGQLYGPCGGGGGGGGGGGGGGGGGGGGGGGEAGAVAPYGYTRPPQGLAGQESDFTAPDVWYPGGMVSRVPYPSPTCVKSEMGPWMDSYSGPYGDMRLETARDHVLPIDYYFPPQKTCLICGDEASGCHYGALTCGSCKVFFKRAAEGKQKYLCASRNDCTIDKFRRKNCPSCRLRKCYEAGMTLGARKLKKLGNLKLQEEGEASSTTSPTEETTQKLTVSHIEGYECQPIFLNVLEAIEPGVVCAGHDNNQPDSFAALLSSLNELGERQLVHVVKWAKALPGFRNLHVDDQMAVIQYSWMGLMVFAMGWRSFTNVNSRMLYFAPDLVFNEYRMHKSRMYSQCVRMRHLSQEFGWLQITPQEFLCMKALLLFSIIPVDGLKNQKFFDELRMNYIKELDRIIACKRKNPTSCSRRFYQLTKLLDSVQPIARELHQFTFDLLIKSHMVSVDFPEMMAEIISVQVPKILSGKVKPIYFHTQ
bovine Gamma-Aminobutyric Acid Type A Receptor Agonist (GABAR Agonist), GABRA1 (gene 780973), sequence (P08219 whole entry, looked up): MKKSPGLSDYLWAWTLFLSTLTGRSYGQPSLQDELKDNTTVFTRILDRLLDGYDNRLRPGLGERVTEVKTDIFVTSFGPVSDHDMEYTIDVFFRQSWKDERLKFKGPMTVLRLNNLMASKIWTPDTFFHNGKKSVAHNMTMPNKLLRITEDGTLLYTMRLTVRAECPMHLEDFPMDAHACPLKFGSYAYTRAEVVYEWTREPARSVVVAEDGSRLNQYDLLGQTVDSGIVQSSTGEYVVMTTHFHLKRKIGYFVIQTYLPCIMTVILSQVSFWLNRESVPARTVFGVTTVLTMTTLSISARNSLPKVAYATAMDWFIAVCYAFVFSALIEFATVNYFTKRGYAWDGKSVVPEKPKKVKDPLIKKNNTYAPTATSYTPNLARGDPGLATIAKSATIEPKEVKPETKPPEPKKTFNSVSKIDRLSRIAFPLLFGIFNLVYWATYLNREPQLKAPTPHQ
rat Glycine Receptor, Strychnine-sensitive (GlyRStrySens), Glra1 (gene 25674), sequence (P07727 whole entry, looked up): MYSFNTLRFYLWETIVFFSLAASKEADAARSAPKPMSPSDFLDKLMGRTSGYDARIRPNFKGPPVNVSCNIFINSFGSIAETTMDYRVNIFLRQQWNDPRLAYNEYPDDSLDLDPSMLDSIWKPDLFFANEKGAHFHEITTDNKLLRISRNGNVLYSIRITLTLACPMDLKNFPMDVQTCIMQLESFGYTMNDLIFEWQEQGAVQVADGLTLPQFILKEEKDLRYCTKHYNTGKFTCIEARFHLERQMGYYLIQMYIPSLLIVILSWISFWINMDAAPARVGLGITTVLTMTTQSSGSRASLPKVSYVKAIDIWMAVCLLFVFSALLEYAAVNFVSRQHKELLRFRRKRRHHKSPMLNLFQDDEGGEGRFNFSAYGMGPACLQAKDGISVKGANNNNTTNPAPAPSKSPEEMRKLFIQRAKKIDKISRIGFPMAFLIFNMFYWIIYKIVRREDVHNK
rat Oxytocin Receptor (OXT), Oxtr (gene 25342), sequence (P70536 whole entry, looked up): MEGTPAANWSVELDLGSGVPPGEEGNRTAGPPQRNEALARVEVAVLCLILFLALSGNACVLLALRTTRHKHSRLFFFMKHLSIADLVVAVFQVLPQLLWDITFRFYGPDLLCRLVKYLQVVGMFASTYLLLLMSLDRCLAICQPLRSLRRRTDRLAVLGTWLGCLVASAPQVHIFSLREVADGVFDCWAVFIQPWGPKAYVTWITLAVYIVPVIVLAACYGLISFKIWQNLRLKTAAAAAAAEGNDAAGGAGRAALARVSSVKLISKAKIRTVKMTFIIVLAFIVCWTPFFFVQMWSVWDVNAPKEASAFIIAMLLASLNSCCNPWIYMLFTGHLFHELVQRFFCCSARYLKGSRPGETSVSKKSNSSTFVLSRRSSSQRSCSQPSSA

Take `c1cc[c]([Hg][c]2ccccc2)cc1`: in assay [1], the AC50 is 0.372 µM (active).
With `CC(C)CCCCCCOC(=O)c1ccccc1C(=O)OCCCCCCC(C)C`, the outcome in assay [1] was inactive.
In the case of `CCN1CCC2(CC1)COc1cc3c(cc12)N(C(=O)c1ccc(-c2ccc(-c4nnc(C)o4)cc2C)cc1)CC3`, the AC50 in assay [1] was 2.37 µM (active); in assay [3], 6.5 µM (active); in assay [4] it was 4.16 µM (active); in [5], 39.1 µM (active). Also, the compound was called inactive in [2].
As to `COP(=S)(OC)Oc1ccc(Sc2ccc(OP(=S)(OC)OC)cc2)cc1`, the AC50 in assay [1] is 1.16 µM (active) and 16.9 µM (active); in assay [6], 17.9 µM (active); in assay [3], 0.307 µM (active); in assay [4], 25 µM (active).
In the case of `COP(=O)(OC)O/C(=C\Cl)c1cc(Cl)c(Cl)cc1Cl`, the AC50 in assay [1] was 0.401 µM (active); in assay [3] it was 0.38 µM (active).
In the same order, the values of `Cc1ccccc1C(=O)Nc1cccc(OC(C)C)c1` are 1.12 µM (active) and 1.13 µM (active).
For the compound `COP(=S)(OC)Oc1ccc(S(=O)(=O)N(C)C)cc1`, the AC50 in assay [1] is 5.32 µM (active); in assay [3], 1.45 µM (active).
As for `CCC[CH2][Sn]([CH2]CCC)([CH2]CCC)[O]C(=O)c1ccccc1`, the AC50 in assay [1] was 5.59 µM (active).
`O=C(OC1CCCCC1)c1ccccc1C(=O)OC1CCCCC1`: in [1], the AC50 is 3.21 µM (active) and 6.79 µM (active).
In the case of `CCCCCCCCC(=O)NCc1ccc(O)c(OC)c1`, the concentration at half-maximal activity (AC50) in assay [1] was 4.12 µM (active); in assay [3], 6.25 µM (active).
Regarding `CCOP(=S)(OCC)SCCS(=O)(=O)CC`, in assay [1], the half-maximal activity concentration (AC50) was 30.7 µM (active).
Turning to `C[C@H]1CCCC(=O)CCC/C=C/c2cc(O)cc(O)c2C(=O)O1`, the AC50 in assay [1] was 1.66 µM (active); in assay [3], 0.346 µM (active).
For `CCOC(=O)/C=C(C)/C=C/C[C@@H](C)CCCC(C)C` the same measures were 33.2 µM (active) and 17.6 µM (active).
Regarding `O=C1C(Cl)=C(Cl)C(=O)c2ccccc21`, the AC50 in assay [1] was 7.47 µM (active).
With `COc1cc(-c2ccc(N)c(OC)c2)ccc1N`, the concentration at half-maximal activity (AC50) in assay [1] is 19.4 µM (active); in assay [3] it was 2.75 µM (active) and 2.71 µM (active).
With `CC(C)(c1ccc(OCC2CO2)cc1)c1ccc(OCC2CO2)cc1` (stereo not drawn), the AC50 is 7.73 µM (active) in assay [1] and 4.31 µM (active) in assay [3].
For `COP(=S)(OC)Oc1c(Cl)cc(C)cc1Cl`, the AC50 in assay [1] is 9.23 µM (active). The compound was called inactive in assay [3].
With `CC(=O)[O][Hg][c]1ccccc1`, the concentration at half-maximal activity (AC50) in assay [7] was 15.7 µM (active); in assay [6] it was 16.9 µM (active).
With `Clc1ccc(COC(Cn2ccnc2)c2ccc(Cl)cc2Cl)cc1` (stereo not drawn), the results for the AC50 in [1] and in assay [3] were 1.09 µM (active) and 1.63 µM (active), respectively.
With `Oc1ccc(-c2ccccc2)cc1`, the AC50 in [1] was 43.8 µM (active) and 13.8 µM (active).
The same measure, in the same setting: the value for `Nc1ccc(-c2ccc(N)c(Cl)c2)cc1Cl` was 9.91 µM (active).
As for `C=C(C)C(=O)[O][Sn]([CH2]CCC)([CH2]CCC)[CH2]CCC`, the call in assay [2] and in [8] was inactive.
`O=C(O)C(Cl)(Cl)Cl`: in [2], the outcome was inactive.
In the case of `CCC(=O)C(CC(C)N(C)C)(c1ccccc1)c1ccccc1` (stereo not drawn), the AC50 in assay [9] is 18.1 µM (active).

By AC50 is commonly meant the concentration at which the activity in the assay is half-maximal.
